CDK5 inh: blocks human CDK5/p35 kinase activity. Q00535+Q15078. Recombinant CDK5/p35, ADP-Glo luminescence, 60 min. inhibition, % at 10 µM. hit rate 0.01% among 330,000;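 active = highest replicate inhibition of at least 50% and at least 75% of replicates reaching 50%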;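 also: plate controls were DMSO neutral control for no effect and GW8510 at 10 µM for full effect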
dFosB act-1: mouse delta FosB homodimer activation; purified delta FosB, TAMRA-CDK5 oligo fluorescence polarization; percent of positive-control signal above neutral wells; AID 493131; hit rate 0.99% among 340,000; activation, % at 25 µM; P13346;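 active = mean activation above about 17%, with every replicate also reaching it, limit read from the data, passing the limit was not always enough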
Rtt109 Vps75: blocks Candida albicans Rtt109/Vps75 acetyltransferase activity; purified Rtt109/Vps75, ThioGlo CoA-SH fluorescence, 4 h; hit rate 0.16% among 330,000; inhibition, % at 34.9 µM; AID 540336; Q5AAJ8;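 active = inhibition of at least 50% in every replicate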
SMARCA2 act: SMARCA2 function activation, primary screen; MG213 cells, MMTV-luciferase reporter, dexamethasone, overnight; hit rate 1% among 370,000; activation, % at 9.1 µM; in the data active = activation above about 7.8%;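 also: 0% = vehicle wells and 100% = reference activator wells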
DYRK1A inh: Dyrk1A (rat) kinase inhibition | Q63470 | ADP-Glo luminescence, NFATc1 peptide | inhibition, % at 12.5 µM | hit rate 0.43% among 310,000 | AID 504441; in the data active = inhibition above about 50%;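 also: plate controls were vehicle with enzyme for no effect and no enzyme for full effect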
esBAF inh: SWI/SNF esBAF complex inhibition; mouse ES cells, Bmi1-luciferase knock-in reporter, 24 h; 100% = twice the neutral-well signal; reporter increase, % at 12.5 µM; hit rate 2% among 350,000; AID 602393; in the data active = activation above about 40%;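 also: 0% = median of the plate's neutral control wells and 100% = double that signal; a rise in the Bmi1 reporter signal indicates esBAF inhibition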
dFosB act-2: enhances mouse delta FosB homodimer binding to DNA. 2,400 tested, under 10 active. activation, % at 24.9 µM. purified delta FosB, TAMRA-CDK5 oligo fluorescence polarization; normalised: neutral wells 0, positive control 100. shares compounds with dFosB act-1;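 active = highest replicate activation at or above 34% and every replicate reaching that threshold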;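 also: higher polarization means more probe DNA bound by delta FosB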
* hit, by the source's call; / = not tested or not shown. This is a sample that favours compounds with a hit; in the whole collection about 3.2% have one here.

SMILES	CDK5 inh	dFosB act-1	Rtt109 Vps75	SMARCA2 act	DYRK1A inh	esBAF inh	dFosB act-2
Cn1ccsc1=NC(=O)c1ccc(Cl)cc1	-1	-3	5	5	/	/	/
CCOc1ccc2nc(N(CCN(C)C)C(=O)c3cc4ccccc4cc3OC)sc2c1	/	48*	7	/	/	5	8
COc1ccc(CN(C)C[C@@H]2OCCCC[C@H](C)Oc3ccc(NC(=O)NC4CCCCC4)cc3C(=O)N([C@H](C)CO)C[C@@H]2C)cc1	/	/	/	/	/	2	/
COc1ccc(C2=NCN(c3ccc(C)cc3)C(=S)N2)cc1	0	-3	-2	3	-9	/	/
O=C(N/N=C/c1ccc(OC(=O)c2cccs2)cc1)c1cccc(F)c1	-4	61*	-1	/	-3	23	0
O=C(Nc1ccc2nc3ccccc3nc2c1)c1ccc(Br)cc1	-1	32*	-15	-3	0	17	-2
O=C(CCN1CCCCC1)NCC[C@@H]1CC[C@H](NC(=O)C2CCC2)[C@@H](CO)O1	/	/	/	/	/	-2	/
Cc1ccc(C)c(N2CCN(C(=O)Cn3c(=O)oc4cc(S(=O)(=O)N5CCCC5)ccc43)CC2)c1	-3	35*	-7	/	1	14	2
Cc1ccc(NC(=O)c2cc3ccccc3oc2=O)cc1S(=O)(=O)N(C)C	-1	-6	0	/	-5	/	/
CCC(NC(=O)c1ccccc1NC(=O)c1ccco1)C(=O)NNC(=O)c1ccc(OC)cc1 (centres undefined)	1	32*	-1	-1	-7	/	2
CO[C@H]1CN(C)C(=O)c2cc(NC(=O)c3cccc(F)c3)ccc2OC[C@H](C)N(CC2CC2)C[C@H]1C	/	/	/	/	/	-1	/
Cc1cnc(NC(=O)c2ccc(-c3ccc([N+](=O)[O-])cc3)o2)s1	-2	60*	-1	0	0	16	2
COc1ccc(S(=O)(=O)NCCc2cn3cccc(C)c3n2)cc1OC	3	1	-7	0	-1	4	/
COc1ccc(Cl)cc1NC(=O)CSc1nc(NS(=O)(=O)c2ccc(C)cc2)cc(=O)[nH]1	-1	28*	7	0	-6	-2	1
CC(=O)Nc1ccc(/C(C)=N/NC(=O)c2ccc(COc3ccccc3Cl)o2)cc1	-7	31*	1	-1	10	3	-2
Cc1cccc(NC(=O)CCCn2c(=S)[nH]c3ccccc3c2=O)c1	-1	25*	-5	3	0	-6	1
C=CCn1c(=O)c2ccc(C(=O)NCc3ccccc3)cc2n(Cc2cccc(Cl)c2)c1=O	-1	42*	4	-3	-1	0	0
O=C(N[C@@H]1CC[C@@H](CCNC(=O)c2cnccn2)O[C@H]1CO)c1ccc2c(c1)OCO2	/	/	/	/	/	-3	/
CCOc1ccc2nc(N(CCCN(C)C)C(=O)c3ccc4c(c3)CCCC4)sc2c1	-1	26*	13	-2	3	/	5
Cc1ccc2c(c1)c(C)c(C)n2CC(O)Cn1nc(C)cc1C (centres undefined)	-2	-1	-1	-3	2	-3	/
COc1ccc(/C=N/NC(=O)c2ccc(Cl)cc2)cc1Cn1cc(Cl)cn1	-1	40*	-2	-1	0	/	1
CCNC(=O)c1c(NC(=O)C2COc3ccccc3O2)sc2c1CCCC2 (centres undefined)	-2	27*	-1	3	3	/	-2
CC(C)NC(=O)N(C)C[C@@H]1Oc2ccc(NC(=O)Nc3cccc4ccccc34)cc2C(=O)N([C@@H](C)CO)C[C@@H]1C	/	/	/	/	/	-2	/
COc1cc(CNc2ccc3[nH]c(=O)[nH]c3c2)cc(Br)c1OCc1ccccc1F	0	1	0	-2	-3	-11	/
COc1ccc(-n2nc(C(=O)Nc3ccc(OC)c(OC)c3)c3c4ccccc4n(C)c3c2=O)cc1	-3	27*	-1	-4	1	1	1
C[C@H]1CN([C@@H](C)CO)C(=O)c2cccc(NC(=O)C3CCOCC3)c2O[C@@H]1CN(C)Cc1ccc(C(=O)O)cc1	/	/	/	/	/	0	/
Cc1cc(C)nc(N/N=C/c2sccc2C)n1	-1	5	-3	-2	18	/	/
